Assay [1] is described as follows: ACEA_ER_80hr: ACEA Biosciences xCELLigence Real-Time Cell Analysis on Estrogen Receptor Agonism for Proliferation (AID 2282667; active means hit-call score of the fitted dose curve at least 0.9, where 1 is the maximum). Conditions: T47D proliferation, impedance (xCELLigence), 80 h. In a few lines: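 T47D human breast cells were seeded on electrode plates, monitored overnight, then exposed continuously to compounds in eight-point 1:4 dilutions from 100 uM (max 0.5% DMSO). Impedance-based growth was read at 80 h, fitted upward relative to DMSO.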

Assay [2] in a line: ATG_CRE_CIS: Attagene CIS-FACTORIAL HepG2 Assay for human cAMP Responsive Element (CRE) binding protein 3 (AID 2282926). Conditions: HepG2 CRE cis-reporter, Attagene multiplexed mRNA; actives raise or lower the signal. In a few lines:
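Capillary electrophoresis of 6-FAM-labelled, HpaI-digested PCR products quantified reporter transcripts. These came from HepG2 transiently transfected with cis-element reporters and exposed to test chemicals for 24 hours, with DMSO defining baseline activity.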

Assay [3] has as its target CCAAT/enhancer-binding protein beta (Homo sapiens) (UniProt P17676). In words: ATG_C_EBP_CIS: Attagene CIS-FACTORIAL HepG2 Assay for human CCAAT/Enhancer Binding Protein (C/EBP) beta (AID 2282927). The settings on record: HepG2 Attagene cis-factorial transcription factor reporter; actives raise or lower the signal. In a few lines: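 Transiently transfected HepG2 (MRTU library, endogenous TF-driven promoters); 24 h dosing; total RNA → oligo(dT) RT → PCR → 6-FAM primer extension → HpaI digest → CE; fit bidirectionally vs DMSO.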

A short description of assay [4]: ATG_CMV_CIS: Attagene CIS-FACTORIAL HepG2 Assay for human CMV (Internal Marker) (AID 2282928).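 Further: endpoint acts as a background internal control marker rather than a target.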 Conditions: HepG2 CMV promoter reporter, transcription factor profiling; actives raise or lower the signal. The method, boiled down: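 Fluorescence intensity of RT-PCR-derived reporter fragments, resolved by capillary electrophoresis, gives the signal. HepG2 liver cells bearing transfected cis-element reporters were treated 24 h; activity in either direction was fit relative to DMSO-treated controls.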

Assay [5] is described as follows: ATG_DR4_LXR_CIS: Attagene CIS-FACTORIAL HepG2 Assay for human Liver X Receptor (LXR), DR4 submotif (AID 2282929). The settings on record: HepG2 Attagene DR4 cis-reporter, mRNA transcription; actives raise or lower the signal. In a few lines:
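Endogenous factor activity at a DR4 cis-element is read as reporter mRNA in transiently transfected HepG2 cells. Exposure lasts 24 h; transcripts are amplified, fluorescently labelled and sized by capillary electrophoresis, with DMSO as baseline.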

Assay [6] deals with Aryl hydrocarbon receptor (Homo sapiens) (UniProt P35869). In words: ATG_Ahr_CIS: Attagene CIS-FACTORIAL HepG2 Assay for human Aryl Hydrocarbon Receptor (Ahr) (AID 2282930). The settings on record: HepG2 AhR cis-factorial reporter transcription; actives raise or lower the signal. In a few lines: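 Read-out: reporter mRNA quantified by RT-PCR with fluorescent primer extension and capillary electrophoresis. Human HepG2 liver cells carried transfected cis-promoter reporter units and were exposed to chemical for 24 h; gain or loss fitted relative to DMSO.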

A short description of assay [7]: ATG_AP_1_CIS: Attagene CIS-FACTORIAL HepG2 Assay for human Activator Protein 1 (AP-1) (AID 2282931). The settings on record: HepG2 Attagene cis-factorial AP-1 reporter mRNA; actives raise or lower the signal. In a few lines:
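Fluorescence of labelled PCR fragments separated by capillary electrophoresis gives reporter mRNA levels. HepG2 with transfected cis-regulated reporter units, 24 h exposure; DMSO serves as baseline for bidirectional curve fits.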

The nature of assay [8]: ATG_AP_2_CIS: Attagene CIS-FACTORIAL HepG2 Assay for human Activator Protein 2 (AP-2) (AID 2282932). The settings on record: HepG2 AP-2 cis-reporter, Attagene transcription factor profiling; actives raise or lower the signal. The method, boiled down: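 Liver-derived HepG2 line, cis-reporter system measuring endogenous factors; 24 h dosing; reporter mRNA detected by fluorescent RT-PCR and capillary electrophoresis.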

Assay [9] in a line: ATG_BRE_CIS: Attagene CIS-FACTORIAL HepG2 Assay for human Bone Morphogenetic Protein (BMP) Response Element (BRE) (AID 2282933). Conditions: HepG2 BMP response element reporter, Attagene transcription factor profiling; actives raise or lower the signal. The method, boiled down: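 A HepG2 multiplex reporter system measured inducible reporter mRNA 24 h post-dosing. Detection: RT-PCR, 6-FAM primer extension, HpaI digestion, capillary electrophoresis. Activity fitted bidirectionally relative to DMSO.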

Assay [10] deals with Retinoic acid receptor alpha (Homo sapiens) (UniProt P10276). In words: ATG_DR5_RAR_CIS: Attagene CIS-FACTORIAL HepG2 Assay for human Retinoic Acid Receptor Alpha (RARE), DR5 submotif (AID 2282934). Conditions: HepG2 Attagene cis-factorial RARE DR5 reporter, mRNA; actives raise or lower the signal. The method, boiled down: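 Read-out: DR5-driven reporter transcript measured by RT-PCR, 6-FAM primer extension, HpaI digest and capillary electrophoresis. Human HepG2 liver cells carry transiently transfected cis-element reporter constructs; dosing lasts 24 h. Gain or loss of signal fitted against DMSO baseline.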

For assay [11], the target named is Transcription factor E2F1 (Homo sapiens) (UniProt Q01094). In words: ATG_E2F_CIS: Attagene CIS-FACTORIAL HepG2 Assay for human E2F Transcription Factor 1 (AID 2282935). The settings on record: HepG2 Attagene cis-reporter, E2F reporter RNA transcripts; actives raise or lower the signal. The method, boiled down:
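Liver-derived HepG2 cells expressing transfected promoter-driven reporter units received test chemical for 24 hours. Signal gains or losses were fitted bidirectionally against DMSO.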

Assay [12] can be described thus: ATG_E_Box_CIS: Attagene CIS-FACTORIAL HepG2 Assay for human Enhancer Box (E-box) (AID 2282936). Conditions: HepG2 E-box cis-reporter transcription, actives raise or lower the signal. In a few lines: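 In this cell-based setup, HepG2 cells bearing transfected promoter-driven reporter units were exposed to chemicals for 24 h; reporter transcripts were amplified, 6-FAM-labelled, cut with HpaI and sized by capillary electrophoresis.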

A short description of assay [13]: ATG_M_61_CIS: Attagene CIS-FACTORIAL HepG2 Assay for M61 Transcription Factor (Internal Marker) (AID 2282937). The settings on record: HepG2 Attagene CIS-FACTORIAL M61 internal marker reporter; actives raise or lower the signal. The method, boiled down:
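This endpoint serves as an internal background control within a multiplexed HepG2 cis-reporter panel. Cells are exposed for 24 h; reporter mRNA is amplified, fluorescently labelled and sized by capillary electrophoresis, with DMSO as negative control.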

Assay [14] in a line: ATG_EGR_CIS: Attagene CIS-FACTORIAL HepG2 Assay for human Early Growth Response 1 (EGR1) (AID 2282938). Conditions: HepG2 Attagene CIS-FACTORIAL EGR reporter mRNA; actives raise or lower the signal. In a few lines: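 HepG2, transient MRTU transfection (cis promoters), 24 h compound. RNA → RT (oligo-dT) → PCR → 6-FAM labelling → HpaI cut → CE fluorescence. Bidirectional fit, DMSO baseline.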

The nature of assay [15]: ATG_ERE_CIS: Attagene CIS-FACTORIAL HepG2 Assay for Estrogen Response Element (ERE) (AID 2282940). The settings on record: HepG2 ERE cis-reporter, Attagene RNA transcript; actives raise or lower the signal. The method, boiled down:
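Human liver cells (HepG2) bearing transiently transfected, promoter-regulated reporter units were exposed 24 h. Reporter mRNA induction was detected by capillary electrophoresis of labelled RT-PCR products and fitted bidirectionally to DMSO.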

Assay [16] in a line: ATG_Ets_CIS: Attagene CIS-FACTORIAL HepG2 Assay for human Erythroblast Transformation Specific (ETS) (AID 2282941). Conditions: HepG2 ETS cis-reporter transcription, actives raise or lower the signal. In a few lines:
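Multiplexed reporter transcript profiling: HepG2, 24 h treatment, total RNA to cDNA, PCR, 6-FAM labelling, HpaI cut, capillary electrophoresis. Gain- or loss-of-signal fitted against DMSO.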

The target in assay [17] is Hepatocyte nuclear factor 3-beta (Homo sapiens) (UniProt Q9Y261). In words: ATG_FoxA2_CIS: Attagene CIS-FACTORIAL HepG2 Assay for human Forkhead box A2 (FOXA2) (AID 2282942). Conditions: HepG2 cis-reporter transcription factor activity, 24 h; actives raise or lower the signal. In a few lines:
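Cells: HepG2, transient multiplex reporter transfection. Exposure 24 h. Detection: reporter-specific RT-PCR, fluorescent labelling, restriction digest, capillary electrophoresis. Analysis: bidirectional curve fit, DMSO as negative control.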

The nature of assay [18]: ATG_FoxO_CIS: Attagene CIS-FACTORIAL HepG2 Assay for human Forkhead box O (FoxO) (AID 2282943). Conditions: HepG2 Attagene cis-reporter, FoxO element, mRNA; actives raise or lower the signal. In a few lines: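 Read-out: fluorescence of 6-FAM-labelled reporter cDNA fragments resolved by capillary electrophoresis. Transiently transfected HepG2 cells were dosed for 24 h; activity fitted in both directions relative to DMSO controls.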

Assay [19] can be described thus: ATG_GATA_CIS: Attagene CIS-FACTORIAL HepG2 Assay for human GATA Binding Protein (AID 2282944). Conditions: HepG2 GATA cis-element reporter, Attagene multiplex mRNA; actives raise or lower the signal. In a few lines:
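Transfected cis-reporter HepG2 cells were treated with chemicals for 24 hours. Total RNA was then converted to cDNA, amplified with reporter-specific primers and analysed by fluorescent capillary electrophoresis, using DMSO-treated wells as baseline.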

Inconclusive results are not listed. Activity calls are given as the source filed them. How the source made its calls, unless noted: active means hit-call score of the fitted dose curve at least 0.9, where 1 is the maximum; inactive means score below 0.9.

Hepatocyte nuclear factor 3-beta (Homo sapiens), sequence (Q9Y261 whole entry, looked up): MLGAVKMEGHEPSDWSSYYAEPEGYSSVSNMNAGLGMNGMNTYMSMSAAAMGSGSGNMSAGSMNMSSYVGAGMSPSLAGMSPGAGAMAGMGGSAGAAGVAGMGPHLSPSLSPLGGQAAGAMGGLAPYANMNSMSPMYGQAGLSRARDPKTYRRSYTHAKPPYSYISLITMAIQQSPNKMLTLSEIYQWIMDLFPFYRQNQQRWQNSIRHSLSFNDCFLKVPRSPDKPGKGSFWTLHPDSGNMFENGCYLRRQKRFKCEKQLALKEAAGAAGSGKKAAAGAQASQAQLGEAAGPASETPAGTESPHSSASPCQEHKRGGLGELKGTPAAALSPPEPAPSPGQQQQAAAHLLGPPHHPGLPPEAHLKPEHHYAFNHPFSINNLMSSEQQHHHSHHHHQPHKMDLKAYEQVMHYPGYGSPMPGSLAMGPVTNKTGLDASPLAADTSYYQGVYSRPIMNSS
Aryl hydrocarbon receptor (Homo sapiens), sequence (P35869 whole entry, looked up): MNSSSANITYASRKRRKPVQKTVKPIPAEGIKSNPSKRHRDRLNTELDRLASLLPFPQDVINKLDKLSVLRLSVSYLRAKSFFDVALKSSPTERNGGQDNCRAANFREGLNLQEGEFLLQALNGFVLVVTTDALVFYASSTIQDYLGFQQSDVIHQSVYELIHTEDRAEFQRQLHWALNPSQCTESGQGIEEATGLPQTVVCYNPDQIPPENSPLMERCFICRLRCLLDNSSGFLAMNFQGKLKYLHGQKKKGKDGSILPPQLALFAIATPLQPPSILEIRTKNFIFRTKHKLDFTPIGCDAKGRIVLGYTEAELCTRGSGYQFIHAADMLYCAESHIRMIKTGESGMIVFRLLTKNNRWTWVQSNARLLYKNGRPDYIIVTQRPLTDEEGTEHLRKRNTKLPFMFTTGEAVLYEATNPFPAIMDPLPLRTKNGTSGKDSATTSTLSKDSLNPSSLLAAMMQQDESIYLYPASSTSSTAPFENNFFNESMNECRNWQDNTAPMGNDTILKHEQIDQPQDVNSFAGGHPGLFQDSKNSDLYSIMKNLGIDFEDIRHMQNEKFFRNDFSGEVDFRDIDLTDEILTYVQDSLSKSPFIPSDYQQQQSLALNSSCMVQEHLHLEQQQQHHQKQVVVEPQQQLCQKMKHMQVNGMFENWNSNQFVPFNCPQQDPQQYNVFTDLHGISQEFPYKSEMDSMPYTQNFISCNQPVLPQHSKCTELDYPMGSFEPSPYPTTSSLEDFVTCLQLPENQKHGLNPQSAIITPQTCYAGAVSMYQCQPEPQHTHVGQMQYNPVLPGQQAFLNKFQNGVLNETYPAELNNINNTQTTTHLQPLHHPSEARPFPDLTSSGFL
Transcription factor E2F1 (Homo sapiens), sequence (Q01094 whole entry, looked up): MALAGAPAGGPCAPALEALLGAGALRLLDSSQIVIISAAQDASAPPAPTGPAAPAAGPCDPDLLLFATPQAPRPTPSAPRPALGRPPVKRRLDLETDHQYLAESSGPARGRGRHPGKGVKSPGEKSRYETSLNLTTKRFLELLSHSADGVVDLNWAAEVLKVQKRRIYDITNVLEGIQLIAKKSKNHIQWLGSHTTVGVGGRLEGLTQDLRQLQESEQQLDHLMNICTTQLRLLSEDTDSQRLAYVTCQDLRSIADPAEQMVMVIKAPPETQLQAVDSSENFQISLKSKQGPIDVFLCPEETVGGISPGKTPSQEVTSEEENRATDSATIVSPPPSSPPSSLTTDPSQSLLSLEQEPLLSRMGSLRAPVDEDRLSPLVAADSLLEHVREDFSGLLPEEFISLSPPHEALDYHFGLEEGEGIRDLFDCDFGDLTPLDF
Retinoic acid receptor alpha (Homo sapiens), sequence (P10276 whole entry, looked up): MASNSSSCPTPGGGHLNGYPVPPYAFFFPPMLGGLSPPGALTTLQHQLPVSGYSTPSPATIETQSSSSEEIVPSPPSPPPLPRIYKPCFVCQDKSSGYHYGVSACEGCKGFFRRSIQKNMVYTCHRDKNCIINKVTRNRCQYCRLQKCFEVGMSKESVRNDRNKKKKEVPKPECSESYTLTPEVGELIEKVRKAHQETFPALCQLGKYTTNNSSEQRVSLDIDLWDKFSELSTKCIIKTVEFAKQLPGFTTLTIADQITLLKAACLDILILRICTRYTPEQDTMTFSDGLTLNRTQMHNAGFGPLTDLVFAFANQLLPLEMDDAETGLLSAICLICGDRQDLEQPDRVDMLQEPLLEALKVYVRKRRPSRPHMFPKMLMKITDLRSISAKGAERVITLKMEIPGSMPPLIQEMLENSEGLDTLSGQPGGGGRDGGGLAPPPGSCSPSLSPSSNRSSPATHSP
CCAAT/enhancer-binding protein beta (Homo sapiens), sequence (P17676 whole entry, looked up): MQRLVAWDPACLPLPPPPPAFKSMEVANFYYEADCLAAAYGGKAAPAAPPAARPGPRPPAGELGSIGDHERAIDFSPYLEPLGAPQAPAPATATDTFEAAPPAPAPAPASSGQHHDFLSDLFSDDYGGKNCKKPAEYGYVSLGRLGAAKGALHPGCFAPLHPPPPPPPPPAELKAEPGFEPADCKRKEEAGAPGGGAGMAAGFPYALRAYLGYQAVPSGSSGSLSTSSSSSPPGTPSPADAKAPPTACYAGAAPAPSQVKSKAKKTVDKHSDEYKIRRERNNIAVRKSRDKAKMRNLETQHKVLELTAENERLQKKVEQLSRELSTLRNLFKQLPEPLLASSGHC

In the case of `O=C(Cl)C(F)(F)C(F)(F)C(F)(F)C(F)(F)C(F)(F)C(F)(F)C(F)(F)F`, the AC50 (usually the concentration at which the activity in the assay is half-maximal) in assay [1] is 19.7 µM (active); in assay [4], 63.3 µM (active); in assay [7], 66.7 µM (active); in [15] it was 47.5 µM (active). In addition, the outcome in [2], in assay [3], in assay [5], in assay [6], in [8] and in [9] was inactive. Moreover, the result in assay [10], in assay [11], in assay [12], in assay [13], in assay [14] and in [16] was inactive. Further, the outcome in assay [17], in assay [18] and in assay [19] was inactive.
Regarding `CCCCCC/C=C/CCCCCCCC(=O)O`, the compound was called inactive in [1], in [2], in assay [3], in assay [4], in assay [5] and in assay [6]. The outcome in assay [7], in assay [8], in [9], in assay [10], in assay [11] and in [12] was inactive. In addition, the call in assay [13], in assay [14], in assay [15], in [16], in assay [17] and in assay [18] was inactive. In addition, the compound was called inactive in assay [19].
In the case of `NC(=O)C(F)(F)C(F)(F)C(F)(F)F`, the call in assay [1], in [2], in [3], in [4], in assay [5] and in [6] was inactive. In addition, the call in [7], in assay [8], in assay [9], in [10], in assay [11] and in assay [12] was inactive. Further, the compound was classed as inactive in [13], in [14], in assay [15], in assay [16], in assay [17] and in assay [18]. For the same compound, in assay [19], the compound was classed as inactive.
In the case of `CCCCCCCCCc1ccc(OCCO)cc1`, the AC50 in assay [1] was 0.278 µM (active); in [2], 22.8 µM (active); in assay [3], 4.25 µM (active); in assay [4] it was 13.3 µM (active); in assay [5] it was 19.3 µM (active); in [7] it was 2.26 µM (active). For the same compound, the AC50 was 23.2 µM (active) in [8]; 7.68 µM (active) in [9]; 23.1 µM (active) in [12]; 22.9 µM (active) in assay [16]; 21.9 µM (active) in assay [17]; 13.3 µM (active) in [18]. The result in assay [6], in [10], in assay [11], in [13], in [14] and in assay [15] was inactive. Moreover, the compound was classed as inactive in assay [19].
For `CCN=C1C=CC(=C(c2ccc(N(CC)CC)cc2)c2ccc(N(CC)CC)cc2)c2ccccc21`, the outcome in assay [1], in assay [10], in assay [11], in assay [13], in assay [15] and in assay [16] was inactive. Moreover, the compound was classed as inactive in assay [17], in assay [18] and in assay [19]. Further, the AC50 was 1.17 µM (active) in [2]; 0.0334 µM (active) in assay [3]; 0.905 µM (active) in assay [4]; 0.655 µM (active) in [5]; 0.0482 µM (active) in [6]; 0.191 µM (active) in [7]. Moreover, the AC50 is 3.68 µM (active) in assay [8], 0.0688 µM (active) in assay [9], 2.01 µM (active) in assay [12] and 0.78 µM (active) in assay [14].

The record behind these values is PubChem BioAssay (EPA / NIEHS).
